# Efflux pump mplx: inhibitors of Candida antifungal efflux pumps expressed in yeast | inhibition, % at 10 µM | S. cerevisiae Candida pump triplex, Nile Red efflux | hit rate 0.44% among 330,000 | AID 485275;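 active = plate passing quality check with inhibition over a set limit, or well fluorescence over plate mean plus 4 SD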;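 note: Nile Red retained in pooled yeast measured as flow cytometry median fluorescence; 0% = buffer negative control and 100% = Enniatin B positive control; higher means more Nile Red kept so more efflux inhibition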
# V-ATPase pHluor: yeast V-ATPase proton transport regulation by pHLuorin; S. cerevisiae, pHLuorin cytosolic pH fluorescence; response, % at 10 µM; hit rate 0.37% among 350,000; AID 504577; in the data active = response mostly above about 7.3%, no sharp cut-off; inactive = mostly below about 5.4%; note: actives read high
# NSD2 HMT inh: blocks human histone methyltransferase NSD2. inhibition, % at 12.5 µM. O96028. NSD2 peptide methylation, AlphaScreen, 120 min. AID 743445. hit rate 0.54% among 310,000; in the data active = inhibition above about 50%
# NPR1 activator: GC-A (human) enzyme activation; P16066; hit rate 0.14% among 370,000; activation, % at 10 µM; AID 1671463; HEK293 GC-A cells, cGMP TR-FRET, EC30 ANP; 0% at EC30 ANP, 100% saturating ANP; in the data active = activation above about 40%
# NPR2 activator: GC-B (human) receptor activation. P20594. HEK293-GC-B cells, CNP EC30, cGMP TR-FRET; 0% at EC30 CNP, 100% saturating CNP. activation, % at 10 µM. hit rate 0.11% among 370,000. AID 1920062;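 active = activation at 10 µM reaching about 35% in either raw or pattern-adjusted values, limit read from the data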
# Rce1 inh: inhibitors of yeast Ras-converting enzyme; yeast membranes, quenched prenylated peptide cleavage fluorescence; calls only; hit rate 0.27% among 290,000;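 active = fall in fluorescence gain of 50% or more versus controls, with final raw signal at or below 3038400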;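 note: plate controls were neutral control wells for no effect and wells lacking membranes for full effect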
# Target sequence (Q03530 whole entry, looked up): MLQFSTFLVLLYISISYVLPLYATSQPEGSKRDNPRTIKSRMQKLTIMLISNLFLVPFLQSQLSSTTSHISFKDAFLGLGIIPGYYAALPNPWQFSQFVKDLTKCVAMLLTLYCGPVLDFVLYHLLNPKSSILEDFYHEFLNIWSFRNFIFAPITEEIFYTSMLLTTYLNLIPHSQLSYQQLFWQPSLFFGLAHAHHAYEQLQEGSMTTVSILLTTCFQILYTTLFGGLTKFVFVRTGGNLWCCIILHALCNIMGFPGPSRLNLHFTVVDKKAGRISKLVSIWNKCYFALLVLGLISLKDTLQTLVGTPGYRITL
# Yeast cmpd fluor: flagged as fluorescent in efflux inhibitor counter-screen | hit rate 4% among 1,700 | fluorescence ratio to DMSO, % at 10 µM | shares compounds with Efflux pump mplx | S. cerevisiae AD/pABC3, compound fluorescence, flow cytometry;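 active = fluorescence ratio to DMSO above its plate's cutoff, the plate mean ratio plus 5 SD, cut at about 210% in these data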;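 note: unstained yeast with no Nile Red so the signal is compound autofluorescence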
# CaMdr1 efflux inh: Candida Mdr1 efflux pump inhibition | AID 588518 | hit rate 1% among 1,700 | inhibition, % at 10 µM | shares compounds with Efflux pump mplx | S. cerevisiae AD/CaMDR1, Nile Red efflux, flow cytometry; in the data active = inhibition above about 26%;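 note: 0% = DMSO vehicle and 100% = reference inhibitor; higher means more Nile Red retained so more efflux inhibition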
# CaCdr2 efflux inh: blocks the Candida albicans Cdr2 efflux pump in yeast; S. cerevisiae AD/CaCDR2, Nile Red retention, flow cytometry; Nile Red retention ratio vs DMSO, % at 10 µM; AID 588520; shares compounds with Efflux pump mplx; hit rate 4% among 1,700; in the data active = Nile Red retention ratio vs DMSO above about 190%;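 note: higher ratio means more blocking of Cdr2 efflux of the dye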
# CaCdr1 efflux inh: Candida Cdr1 efflux pump inhibition | hit rate 1% among 1,700 | inhibition, % at 10 µM | AID 588522 | shares compounds with Efflux pump mplx | S. cerevisiae AD/CaCDR1, Nile Red efflux, flow cytometry;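 active = inhibition above the screen-wide mean plus twice its standard deviation, cut at about 32% in these data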
# * marks the source's active call; other numbers are inactive results; i = inactive; . = no result shown; + = active, no number. Hits are enriched below; roughly 1.6% of the tested compounds scored in any of these assays.
SMILES,Efflux pump mplx,V-ATPase pHluor,NSD2 HMT inh,NPR1 activator,NPR2 activator,Rce1 inh,Yeast cmpd fluor,CaMdr1 efflux inh,CaCdr2 efflux inh,CaCdr1 efflux inh
CC1(C)CC2(CC(c3cccs3)c3cc(Cl)c(O)cc3O2)NC(=S)N1 (stereo not given),53*,-5,0,-2,-5,i,102,75*,114,0
COCCCN1C(=O)[C@H](CC(=O)NCc2ccccc2)[C@]2(C(=O)OC)CCCCC=C12,.,.,.,4,1,.,.,.,.,.
O=C(CSc1cccc[n+]1[O-])Nc1cc(S(=O)(=O)N2CCOCC2)ccc1N1CCOCC1,0,3,-2,4,0,i,.,.,.,.
N#CCC[C@@H]1CC[C@]2(CCCN(C(=O)C3CCCCC3)C2)O1,.,.,.,5,-5,.,.,.,.,.
O=C(Nc1ccc(OC(F)(F)F)cc1)Nc1c(-c2ccc(F)cc2)nc2ncccn12,.,.,.,1,3,.,.,.,.,.
CCCc1c(C(=O)N/N=C/c2ccc(OC)c(OCc3ccccc3)c2)nnn1-c1nonc1N,0,0,-4,4,6,i,.,.,.,.
c1cnc2ccc(C(c3nnnn3C3CCCCC3)N3CCN4CCCC4C3)cc2c1 (stereo not given),0,5,1,3,-1,i,.,.,.,.
COc1ccc(CCn2c(=S)[nH]c3ccc(N4CCOCC4)cc3c2=O)cc1OC,0,1,-4,11,11,i,.,.,.,.
CCOc1ccc(C2c3[nH]c4ccccc4c3C[C@H]3C(=O)N(C4CC4)CC(=O)N23)cc1OC (stereo not given in full),0,0,0,3,-5,i,.,.,.,.
COc1ccc(NC(=S)Nc2ccccc2)c(OC)c1,1.1*,-3,-1,-3,10,i,107,0,104,0
CCSc1nc2c(c(=O)[nH]1)C(c1ccncc1)C(C(=O)OC(C)C)=C(C)N2 (stereo not given),0.4*,5,.,-2,-5,i,92,0,107,0
O=C(COc1ccccc1F)Nc1nnc(-c2ccncc2)s1,0,1,2,4,1,i,.,.,.,.
O=C([C@@H]1C[C@H]1c1ccccc1)N1CC[C@H]2[C@H](CCCN2Cc2ccccc2)C1,.,.,.,0,7,.,.,.,.,.
Cc1csc(NC(=O)CCNS(=O)(=O)c2ccc3c(c2)c(=O)n(C)c(=O)n3C)n1,6.7*,5,0,0,3,i,98,0,105,0
COc1ccc(-c2ccc(-c3noc(-c4ccccc4OC)n3)c(OC)n2)cc1,0.5*,0,-7,9,-4,i,99,0,116,0
CC(=O)Nc1ccc(NC2=Nc3ccccc3N3C2=Nc2c(c(C)nn2-c2ccccc2)C3c2ccccc2)cc1 (stereo not given),0,-7,9,-6,-8,i,.,.,.,.
COC(=O)[C@]1(CNS(=O)(=O)C2CC2)CC(=O)N(C)[C@@H]1c1ccccc1,.,.,.,8,-6,.,.,.,.,.
O=C(Cc1ccccc1)NC1CCCc2c1cnn2-c1ccc(F)cc1F (stereo not given),.,.,.,1,2,.,.,.,.,.
NC(=O)c1cc(-c2ccccc2)nc2ccc(Br)cc12,0,-3,-3,6,0,i,91,0,97,0
O=C1CCC(=O)c2ccc3c4c(ccc1c24)CC3,.,2,2,-7,-1,.,.,.,.,.
COCCCNC(=O)C1CCN(S(=O)(=O)c2ccc3[nH]c(=O)oc3c2)CC1,.,.,-3,5,3,.,.,.,.,.
COc1ccc(NC(=O)CSc2nnc(Cc3cccn3C)n2-c2ccc(C)cc2)cc1OC,6.7*,-3,7,-6,4,i,99,0,112,0
C=CCn1c(SCC(=O)Nc2cc(C)c(Cl)cc2OC)nnc1-c1ccco1,0,4,2,-39,-20,i,.,.,.,.
COc1ccc(C(CCN2CCOCC2)c2c(OC)cc(OC)c3c(-c4ccccc4)cc(=O)oc23)cc1 (stereo not given),1.6*,3,.,2,-2,.,95,0,85,0
COc1ccccc1-c1sc2cc3c(cc2c1-c1ccc(O)cc1)OCO3,0,2,.,-2,-1,.,.,.,.,.
SMILES,Efflux pump mplx,V-ATPase pHluor,NSD2 HMT inh,NPR1 activator,NPR2 activator,Rce1 inh,Yeast cmpd fluor,CaMdr1 efflux inh,CaCdr2 efflux inh,CaCdr1 efflux inh
CC(NC(=O)CCSCCC(=O)NC(C)c1ccccc1)c1ccccc1 (stereo not given),1.2*,1,-2,4,7,i,102,0,98,0
Cc1cccc(C)c1NC(=O)C1CC2CCC1C2 (stereo not given),0.8*,-1,-2,1,0,i,113,0,120,0
COc1ccc(OCCSc2nnc(CCNC(=O)c3ccc(OC)cc3)n2C)cc1,24*,-5,-1,-12,-6,i,105,0,106,0
Cc1cc(C)cc(C(=O)OCCCN(C)C2CN(Cc3cn(Cc4ccc([N+](=O)[O-])cc4)nn3)S(=O)(=O)C2)c1 (stereo not given),.,.,.,-3,-5,.,.,.,.,.
COC(=O)Cn1nc(-c2ccccc2)c2cccc(C(F)(F)F)c21,.,.,-3,-4,-3,.,.,.,.,.
CCC(C)NC(=O)c1ccc(CSc2nc3ccncc3n2Cc2ccc(F)cc2)cc1 (stereo not given),0,-2,.,1,5,i,110,0,92,0
CCOc1ccc(/C(O)=C2/C(=O)C(=O)N(CCN(C)C)C2c2ccccc2)cc1Cl (stereo not given),8.9*,3,-4,4,3,i,103,0,97,0
CC(=O)N1CCN(c2ccc(NC(=S)NC(=O)c3ccccc3)cc2)CC1,5.8*,-1,0,0,1,i,109,0,100,0
Cc1cc(/C=C\c2ccc3cc(N(C)C)ccc3[n+]2C)c(C)n1-c1ccccc1,17*,1,.,.,.,.,+,38*,270*,20
O=C(NCC1CCCO1)c1cccc(S(=O)(=O)N2CCOCC2)c1 (stereo not given),0,3,-2,4,2,i,.,.,.,.
O=C(Oc1c(-c2ccccc2)c(=O)n2c3c(cccc13)CC2)c1ccco1,0,-1,2,-1,4,i,97,0,106,0
CC(C)N1CCCCC(NC(=O)c2ccc(-c3ccccc3)cc2)C1=O (stereo not given),.,.,.,9,-2,.,.,.,.,.
CCN1C(=O)N[C@@H](c2cccs2)C(C(=O)OC)=C1C,0,-10,.,-1,-4,i,.,.,.,.
CCn1cc(/C=C(\NC(=O)c2ccccc2Cl)C(=O)N2CCN(C)CC2)c2ccccc21,.,4,5,2,-1,i,.,.,.,.

# High-throughput results as filed in PubChem.
